Assay results reported in PubChem BioAssay AID1159580 (chemical genetic matrix, 2015).
Several values for one entry are separate records, joined by “and”; a condition that tells them apart may be missing. Equal values may be shown once. In all, about 5,500 compounds went through this assay and about 2,000 (36%) were called active. About 18% were inconclusive and are not listed. Rule as the data show it: active = normalized growth mostly below about 0.91 (no sharp cut-off); inconclusive = no clear call, values can overlap the other calls; inactive = mostly above about 0.92. This is one part of the list.

Test: chemical genetic growth profiling, strain panel (AID 1159580);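 also: tested at 20 µM; growth read once vehicle control cultures reached saturation at 30 °C; 1 = growth at the plate median or of vehicle wells; lower values mean less growth of the strain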
Details: growth OD

Measured: normalized growth

C/C=C(/C)C(=O)O[C@H]1CC[C@@]2(C)[C@@H]3CC[C@H]4[C@]5(O)C[C@H](O)[C@@]6(O)[C@@H](CN7C[C@@H](C)CC[C@H]7[C@@]6(C)O)[C@]5(O)C[C@@]42O[C@]13O
inactive: S. cerevisiae deletion strains, locus YBR021W, strain FUR4, active compounds read low 1 | S. cerevisiae deletion strains, locus YBR229C, strain ROT2, active compounds read low 1.01 | S. cerevisiae deletion strains, locus YCL029C, strain bik1, active compounds read low 0.988 | S. cerevisiae deletion strains, locus YDL035C, strain GPR1, active compounds read low 0.991 | S. cerevisiae deletion strains, locus YDL074C, strain BRE1, active compounds read low 0.981 | S. cerevisiae deletion strains, locus YDL101C, strain DUN1, active compounds read low 1.02 | S. cerevisiae deletion strains, locus YDL185W, strain tfp1, active compounds read low 0.966 | S. cerevisiae deletion strains, locus YDL192W, strain arf1, active compounds read low 0.966 | S. cerevisiae deletion strains, locus YDR101C, strain arx1, active compounds read low 0.981 | S. cerevisiae deletion strains, locus YDR162C, strain NBP2, active compounds read low 1.05 | S. cerevisiae deletion strains, locus YDR318W, strain mcm21, active compounds read low 0.987 | S. cerevisiae deletion strains, locus YDR388W, active compounds read low 0.98 | S. cerevisiae deletion strains, locus YDR502C, strain sam2, active compounds read low 0.988 | S. cerevisiae deletion strains, locus YEL061C, strain CIN8, active compounds read low 1 | S. cerevisiae deletion strains, locus YER110C, active compounds read low 0.964 | S. cerevisiae deletion strains, locus YER155C, strain BEM2, active compounds read low 1 | S. cerevisiae deletion strains, locus YER167W, strain BCK2, active compounds read low 0.995 | S. cerevisiae deletion strains, locus YGL078C, strain dbp3, active compounds read low 0.993 | S. cerevisiae deletion strains, locus YGL086W, strain mad1, active compounds read low 0.975 | S. cerevisiae deletion strains, locus YGL248W, strain PDE1, active compounds read low 1.03 | S. cerevisiae deletion strains, locus YGR078C, strain PAC10, active compounds read low 1.05 | S. cerevisiae deletion strains, locus YGR135W, strain pre9, active compounds read low 0.993 | S. cerevisiae deletion strains, locus YGR252W, strain gcn5, active compounds read low 1.11 | S. cerevisiae deletion strains, locus YHR030C, strain SLT2, active compounds read low 0.988 and 0.996 | S. cerevisiae deletion strains, locus YHR079C, strain IRE1 (second series), active compounds read low 0.969 | S. cerevisiae deletion strains, locus YHR079C, strain IRE1, active compounds read low 0.969 | S. cerevisiae deletion strains, locus YHR094C, strain hxt1, active compounds read low 0.981 | S. cerevisiae deletion strains, locus YHR129C, strain ARP1, active compounds read low 0.996 | S. cerevisiae deletion strains, locus YHR200W, strain rpn10, active compounds read low 0.964 | S. cerevisiae deletion strains, locus YIL066C, strain RNR3, active compounds read low 1.01 | S. cerevisiae deletion strains, locus YIL073C, strain SPO22, active compounds read low 0.949 | S. cerevisiae deletion strains, locus YIL125W, strain kgd1, active compounds read low 1 | S. cerevisiae deletion strains, locus YIR030C, strain dcg1, active compounds read low 0.977 | S. cerevisiae deletion strains, locus YJL095W, strain BCK1, active compounds read low 1.05 and 0.999 | S. cerevisiae deletion strains, locus YJL134W, strain LCB3, active compounds read low 0.996 | S. cerevisiae deletion strains, locus YJL168C, strain set2, active compounds read low 0.982 | S. cerevisiae deletion strains, locus YJL187C, strain SWE1 (second series), active compounds read low 1.07 | S. cerevisiae deletion strains, locus YJR043C, strain POL32, active compounds read low 1.02 | S. cerevisiae deletion strains, locus YJR066W, strain TOR1, active compounds read low 0.928 | S. cerevisiae deletion strains, locus YKL009W, strain mrt4, active compounds read low 0.948 | S. cerevisiae deletion strains, locus YKL068W, active compounds read low 0.987 | S. cerevisiae deletion strains, locus YKL085W, strain MDH1 (second series), active compounds read low 0.979 | S. cerevisiae deletion strains, locus YKL085W, strain MDH1, active compounds read low 0.979 | S. cerevisiae deletion strains, locus YKR001C, strain vps1, active compounds read low 0.965 | S. cerevisiae deletion strains, locus YLR039C, strain RIC1, active compounds read low 0.908 | S. cerevisiae deletion strains, locus YLR058C, strain SHM2, active compounds read low 1.01 | S. cerevisiae deletion strains, locus YLR102C, strain apc9, active compounds read low 0.975 | S. cerevisiae deletion strains, locus YLR113W, strain HOG1, active compounds read low 0.995 | S. cerevisiae deletion strains, locus YLR262C, strain YPT6, active compounds read low 0.934 | S. cerevisiae deletion strains, locus YLR268W, strain sec22, active compounds read low 0.97 | S. cerevisiae deletion strains, locus YLR330W, strain CHS5, active compounds read low 0.986 | S. cerevisiae deletion strains, locus YLR342W, strain FKS1 (second series), active compounds read low 1.05 | S. cerevisiae deletion strains, locus YLR371W, strain rom2, active compounds read low 0.982 | S. cerevisiae deletion strains, locus YLR418C, strain cdc73, active compounds read low 0.988 | S. cerevisiae deletion strains, locus YML016C, strain PPZ1, active compounds read low 1 | S. cerevisiae deletion strains, locus YML032C, strain rad52, active compounds read low 1 | S. cerevisiae deletion strains, locus YML124C, strain tub3, active compounds read low 0.984 | S. cerevisiae deletion strains, locus YMR078C, strain ctf18, active compounds read low 0.958 | S. cerevisiae deletion strains, locus YMR223W, strain ubp8, active compounds read low 1 | S. cerevisiae deletion strains, locus YMR263W, strain SAP30, active compounds read low 1.01 | S. cerevisiae deletion strains, locus YMR307W, strain GAS1, active compounds read low 1.15 | S. cerevisiae deletion strains, locus YNL067W, strain RPL9B, active compounds read low 1.03 | S. cerevisiae deletion strains, locus YNL183C, strain NPR1, active compounds read low 0.974 | S. cerevisiae deletion strains, locus YNL233W, strain BNI4, active compounds read low 1.03 | S. cerevisiae deletion strains, locus YNL250W, strain rad50, active compounds read low 0.962 | S. cerevisiae deletion strains, locus YNL271C, strain bni1, active compounds read low 0.994 | S. cerevisiae deletion strains, locus YNL298W, strain CLA4, active compounds read low 0.993 | S. cerevisiae deletion strains, locus YNL307C, strain MCK1, active compounds read low 0.995 | S. cerevisiae deletion strains, locus YNR052C, strain pop2, active compounds read low 1.01 | S. cerevisiae deletion strains, locus YOL012C, strain htz1 0.767 | S. cerevisiae deletion strains, locus YOL147C, strain pex11, active compounds read low 0.991 | S. cerevisiae deletion strains, locus YOR061W, strain CKA2, active compounds read low 1 | S. cerevisiae deletion strains, locus YOR069W, strain VPS5, active compounds read low 0.997 | S. cerevisiae deletion strains, locus YOR136W, strain idh2, active compounds read low 0.981 | S. cerevisiae deletion strains, locus YOR144C, strain elg1, active compounds read low 1.01 | S. cerevisiae deletion strains, locus YOR184W, strain ser1, active compounds read low 0.993 | S. cerevisiae deletion strains, locus YOR231W, strain MKK1, active compounds read low 1.01 | S. cerevisiae deletion strains, locus YOR316C, strain cot1, active compounds read low 0.98 | S. cerevisiae deletion strains, locus YPL256C, strain CLN2, active compounds read low 0.983 | S. cerevisiae deletion strains, locus YPR119W, strain clb2, active compounds read low 0.963 | S. cerevisiae deletion strains, locus YPR141C, strain kar3, active compounds read low 0.981 | S. cerevisiae deletion strains, locus YPR163C, strain tif3, active compounds read low 0.977 | S. cerevisiae deletion strains, locus YPR167C, strain met16, active compounds read low 0.957 | S. cerevisiae deletion strains, strain wtn01, active compounds read low 0.977 | S. cerevisiae strains, strain wild type, active compounds read low 1.01
